Reference: PubChem BioAssay
Calls of active or inactive are those of the source.

How the values were obtained:
Albumin (Bos taurus) = Albumin (Bos taurus) (UniProt P02769); assay: compounds binding labelled BSA control protein – biochemical, small-molecule microarray, Alexa647 label, 635/667 nm fluorescence, artefact control for SMM control protein annotation, profiling panel (AID 1118); details: BSA-A647 binding, fluorescence 635 nm, higher = more signal;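 note: score merges 667 nm emission intensity and signal-to-noise per printed compound spot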
[1] = probe aXIP binding to arrayed compounds – biochemical, NeuroSMM set, 635/667 nm fluorescence, primary screen (AID 1119); details: small-molecule microarray, higher = more signal, called active from +8 up or from −8 down;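 note: probe is the protein aXip251-270 applied at 1 µg/mL to compound-printed slides; binding of probe to printed compounds measured as 667 nm fluorescence plus signal to noise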
[2] = probe aNOTCH3 binding on compound microarray – biochemical, small-molecule microarray, 635/667 nm fluorescence, primary screen (AID 1120); details: higher = more signal;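 note: probe is a biotin-tagged antibody raised against NOTCH3 rather than NOTCH3 protein; score merges spot fluorescence near 667 nm with spot signal to noise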
[3] = probe aNOTCH2 binding on compound microarray – biochemical, small-molecule microarray, 635/667 nm fluorescence, primary screen (AID 1121); details: higher = more signal;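 note: score merges feature fluorescence read at 667 nm with its signal to noise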
[4] = molecular target: Carbonic anhydrase 2 (Homo sapiens) (UniProt P00918); assay: compounds binding carbonic anhydrase 2 – biochemical, small-molecule microarray, Alexa647-labelled CAII, profiling panel (AID 1122); details: CAII-A647 binding fluorescence, higher = more signal
[5] = COS7 lysate on small-molecule microarray, probe aHis, 635 nm (AID 1123); details: COS7 cell lysate, fluorescence, higher = more signal;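 note: z-score combines 667nm fluorescence intensity with signal-to-noise per printed compound spot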
[6] = probe aLAP1 signal on lysate-treated microarray – cell lysate, small-molecule microarray, COS7 lysate, primary screen (AID 1124); details: probe aLAP1, fluorescence, higher = more signal;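 note: lysate comes from COS7 cells expressing LAP1 and is applied at 0.3 µg/mL; score merges spot fluorescence near 667 nm with signal-to-noise over triplicate slides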
Sam68 (KHDRBS1) = assay: compounds binding KHDRBS1 protein – biochemical, small-molecule microarray, 635 nm fluorescence, primary screen (AID 1125); details: higher = more signal;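 note: score merges 667 nm channel intensity with signal to noise over triplicate slides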
[7] = tested on: Chordin-like protein 2 (CHRDL2); assay: compounds binding chordin-like 2 – biochemical, small-molecule microarray, 635 nm fluorescence, primary screen (AID 1126); details: fluorescence 635 nm, higher = more signal;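 note: printed compound slides probed with Chrdl2 protein at 4 µg/mL for 1 h at 4 C; score merges 667 nm emission intensity with signal to noise over three replicate slides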
[8] = molecular target: Concanavalin-A (Canavalia ensiformis) (UniProt P02866); assay: compounds binding concanavalin A lectin – biochemical, small-molecule microarray, Alexa647 label, 635 nm, artefact control for SMM control protein annotation, primary screen (AID 1127); details: ConA-A647 binding fluorescence, higher = more signal;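 note: z combines 667 nm emission intensity with signal-to-noise across three replicate slides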
[9] = compounds binding Alexa647 anti-His antibody – biochemical, small-molecule microarray, 635 nm fluorescence, artefact control for SMM control protein annotation, primary screen (AID 1128); details: higher = more signal;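 note: score merges feature fluorescence with signal-to-noise for each printed compound spot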
[10] = tested on: Human papillomavirus type 1a E7 protein (residues 1-88); assay: HPV1a E7 small-molecule binders, primary screen, biochemical, small-molecule microarray, residues 1-88, 635 nm (AID 1129); details: small-molecule microarray binding, fluorescence 635 nm; higher = more signal
[11] = molecular target: Focal adhesion kinase 1 (Homo sapiens) (UniProt Q05397); assay: PTK2 protein binding on printed compound slides – biochemical, small-molecule microarray, 635/667 nm fluorescence, BSA, DTT, primary screen (AID 1130); details: 635 nm fluorescence, higher = more signal;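 note: composite of spot emission at 667 nm and signal to noise over triplicate slides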
[12] = tested on: Fibrinogen (Alexa647-labelled); assay: Alexa647-fibrinogen binding to printed small molecules – biochemical, small-molecule microarray, 635/667 nm fluorescence, artefact control for SMM control-protein annotation, profiling panel (AID 1131); details: fibrinogen-A647 binding fluorescence, higher = more signal;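 note: z-score merges 667 nm fluorescence with per-spot signal-to-noise over triplicate slides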
[13] = molecular target: Follistatin (Homo sapiens) (UniProt P19883); assay: FST protein binding to printed compounds – biochemical, small-molecule microarray, 635/667 nm fluorescence, primary screen (AID 1132); details: 635 nm fluorescence, higher = more signal
[14] = molecular target: Fibroblast growth factor 2 (Homo sapiens) (UniProt P09038); assay: basic fibroblast growth factor binding to printed compounds – biochemical, small-molecule microarray, 635/667 nm fluorescence, primary screen (AID 1133); details: FGF2, fluorescence 635/667, higher = more signal
[15] = JC-1 mitochondrial potential readout, lung cancer cells – cell-based, A549, JC-1 fluorescence, basal, 24 h, 100 nL, profiling panel (AID 1138); details: higher = more signal;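 note: A549 lung adenocarcinoma cells under basal conditions with no added stimulus; test concentration not given here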
Lefty1 = Lefty1 protein binding to printed compounds – biochemical, small-molecule microarray, 635/667 nm fluorescence, primary screen (AID 1139); details: fluorescence 635/667, higher = more signal
[16] = tested on: wheat germ agglutinin (Triticum aestivum), Alexa647-labelled; assay: Alexa647-WGA lectin binding to printed small molecules – biochemical, small-molecule microarray, 635/667 nm fluorescence, artefact control for SMM control-protein annotation, profiling panel (AID 1140); details: WGA-A647 binding, 635 nm fluorescence, higher = more signal;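 note: score merges 667 nm feature emission with signal to noise over triplicate slides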
[17] = molecular target: Luciferin 4-monooxygenase (Photinus pyralis) (UniProt P08659); assay: inhibition of purified Photinus pyralis luciferase – biochemical, luminescence, purified enzyme, 2006 set, primary screen (AID 1141); details: purified firefly luciferase, SteadyGlo luminescence, 30 min; higher = more signal, called active from +8 up or from −8 down;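 note: cell-free assay with purified firefly luciferase at 100 ng per well in PBS; test concentration not given here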
Luciferin 4-monooxygenase (Photinus pyralis), sequence (P08659 whole entry, looked up): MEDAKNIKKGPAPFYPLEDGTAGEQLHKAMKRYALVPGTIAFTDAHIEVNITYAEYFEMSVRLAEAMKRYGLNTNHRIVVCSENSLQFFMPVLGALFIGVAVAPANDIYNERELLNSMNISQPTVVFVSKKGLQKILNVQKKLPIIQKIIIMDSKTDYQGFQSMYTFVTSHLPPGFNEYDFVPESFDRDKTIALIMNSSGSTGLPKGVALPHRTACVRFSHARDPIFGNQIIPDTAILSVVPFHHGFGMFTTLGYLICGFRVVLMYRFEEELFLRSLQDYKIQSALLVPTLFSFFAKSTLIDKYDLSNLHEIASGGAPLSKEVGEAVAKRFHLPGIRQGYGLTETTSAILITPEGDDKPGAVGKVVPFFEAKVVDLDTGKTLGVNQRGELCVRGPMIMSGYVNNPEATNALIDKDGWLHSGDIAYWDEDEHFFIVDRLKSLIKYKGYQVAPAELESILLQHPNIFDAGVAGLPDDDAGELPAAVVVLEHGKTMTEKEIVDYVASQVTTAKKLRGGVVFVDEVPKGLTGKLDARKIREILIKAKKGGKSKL

Concanavalin-A (Canavalia ensiformis), sequence (P02866 whole entry, looked up): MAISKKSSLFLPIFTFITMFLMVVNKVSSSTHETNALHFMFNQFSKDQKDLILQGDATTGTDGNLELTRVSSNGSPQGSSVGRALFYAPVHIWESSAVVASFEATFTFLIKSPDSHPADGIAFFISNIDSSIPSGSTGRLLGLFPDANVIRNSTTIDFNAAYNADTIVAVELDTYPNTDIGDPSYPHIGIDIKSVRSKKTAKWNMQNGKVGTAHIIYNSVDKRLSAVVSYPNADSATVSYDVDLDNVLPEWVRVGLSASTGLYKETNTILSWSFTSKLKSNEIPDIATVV
Fibroblast growth factor 2 (Homo sapiens), sequence (P09038 whole entry, looked up): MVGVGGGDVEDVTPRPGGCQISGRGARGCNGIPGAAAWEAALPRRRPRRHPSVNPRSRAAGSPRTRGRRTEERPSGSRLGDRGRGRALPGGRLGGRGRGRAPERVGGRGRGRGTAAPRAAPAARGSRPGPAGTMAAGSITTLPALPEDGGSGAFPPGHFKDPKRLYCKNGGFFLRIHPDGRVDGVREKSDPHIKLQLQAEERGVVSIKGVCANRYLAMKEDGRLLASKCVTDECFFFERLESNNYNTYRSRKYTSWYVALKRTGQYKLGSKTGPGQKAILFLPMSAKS
Albumin (Bos taurus), sequence (P02769 whole entry, looked up): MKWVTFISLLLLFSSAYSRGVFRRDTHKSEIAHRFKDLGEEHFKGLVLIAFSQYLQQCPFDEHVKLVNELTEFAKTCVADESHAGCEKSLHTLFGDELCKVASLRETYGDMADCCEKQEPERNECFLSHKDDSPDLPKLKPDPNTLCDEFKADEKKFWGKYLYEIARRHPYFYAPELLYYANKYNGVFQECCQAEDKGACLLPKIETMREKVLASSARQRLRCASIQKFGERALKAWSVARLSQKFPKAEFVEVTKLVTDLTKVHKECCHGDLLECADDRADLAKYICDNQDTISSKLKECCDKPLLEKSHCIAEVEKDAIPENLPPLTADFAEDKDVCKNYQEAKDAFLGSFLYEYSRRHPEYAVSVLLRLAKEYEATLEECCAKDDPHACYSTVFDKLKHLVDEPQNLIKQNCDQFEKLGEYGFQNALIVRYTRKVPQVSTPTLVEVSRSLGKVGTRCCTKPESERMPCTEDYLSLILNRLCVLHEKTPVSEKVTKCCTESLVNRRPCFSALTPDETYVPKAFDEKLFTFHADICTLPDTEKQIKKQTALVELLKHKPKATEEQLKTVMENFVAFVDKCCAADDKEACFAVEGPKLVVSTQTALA
Focal adhesion kinase 1 (Homo sapiens), sequence (Q05397 whole entry, looked up): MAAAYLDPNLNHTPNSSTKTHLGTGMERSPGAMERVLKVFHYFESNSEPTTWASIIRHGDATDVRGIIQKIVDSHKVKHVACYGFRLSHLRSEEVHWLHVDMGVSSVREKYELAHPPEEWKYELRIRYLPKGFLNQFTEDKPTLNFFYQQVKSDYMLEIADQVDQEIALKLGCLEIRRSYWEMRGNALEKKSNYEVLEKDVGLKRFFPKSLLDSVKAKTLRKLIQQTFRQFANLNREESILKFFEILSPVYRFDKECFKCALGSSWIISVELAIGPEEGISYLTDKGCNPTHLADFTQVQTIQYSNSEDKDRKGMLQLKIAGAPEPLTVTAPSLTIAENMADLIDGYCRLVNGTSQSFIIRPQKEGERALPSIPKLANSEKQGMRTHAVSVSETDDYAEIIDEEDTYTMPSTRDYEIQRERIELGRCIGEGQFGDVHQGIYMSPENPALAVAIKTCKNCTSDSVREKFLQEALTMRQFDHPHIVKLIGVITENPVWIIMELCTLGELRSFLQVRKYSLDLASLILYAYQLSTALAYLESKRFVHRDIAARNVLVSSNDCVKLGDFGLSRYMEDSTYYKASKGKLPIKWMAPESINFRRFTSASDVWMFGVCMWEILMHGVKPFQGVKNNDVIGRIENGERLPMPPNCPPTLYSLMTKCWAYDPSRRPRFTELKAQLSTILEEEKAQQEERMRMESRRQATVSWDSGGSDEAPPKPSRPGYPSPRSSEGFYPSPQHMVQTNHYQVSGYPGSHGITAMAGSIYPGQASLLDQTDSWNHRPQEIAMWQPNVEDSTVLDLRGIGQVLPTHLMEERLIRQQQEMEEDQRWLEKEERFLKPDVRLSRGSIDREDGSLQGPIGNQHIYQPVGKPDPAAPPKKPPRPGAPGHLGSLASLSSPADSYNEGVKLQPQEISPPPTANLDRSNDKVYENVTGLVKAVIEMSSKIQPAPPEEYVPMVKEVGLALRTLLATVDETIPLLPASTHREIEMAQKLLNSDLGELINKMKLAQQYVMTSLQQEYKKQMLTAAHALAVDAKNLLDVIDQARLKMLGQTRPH
Follistatin (Homo sapiens), sequence (P19883 whole entry, looked up): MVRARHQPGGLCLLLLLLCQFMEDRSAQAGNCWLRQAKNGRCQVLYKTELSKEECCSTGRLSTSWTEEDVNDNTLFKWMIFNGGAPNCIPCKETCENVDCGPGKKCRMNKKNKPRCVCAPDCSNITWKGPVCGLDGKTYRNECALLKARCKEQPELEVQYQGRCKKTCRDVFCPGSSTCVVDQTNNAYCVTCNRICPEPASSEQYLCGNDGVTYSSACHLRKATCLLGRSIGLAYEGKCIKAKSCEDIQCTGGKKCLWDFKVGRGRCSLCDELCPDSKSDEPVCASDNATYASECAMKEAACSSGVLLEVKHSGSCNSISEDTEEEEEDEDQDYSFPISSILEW

| Structure (SMILES) | composite z-score (Albumin (Bos taurus)) | composite Z-score [1] | composite z-score [2] | composite z-score [3] | composite z-score [4] | composite z-score [5] | composite z-score [6] | composite z-score (Sam68 (KHDRBS1)) | composite z-score [7] | composite z-score [8] | composite z-score [9] | composite z-score [10] | composite z-score [11] | composite z-score [12] | composite z-score [13] | composite z-score [14] | z-score [15] | composite z-score (Lefty1) | composite z-score [16] | z-score [17] |
| --- | --- | --- | --- | --- | --- | --- | --- | --- | --- | --- | --- | --- | --- | --- | --- | --- | --- | --- | --- | --- |
| COC(=O)[C@@]1(Cc2ccc(OC)cc2)[C@H]2c3cc(C(=O)N4CCCC4)n(CCSCCO)c3C[C@H]2CN1C(=O)c1ccccc1 | 0.905 | 0.228 (inactive) | 0.211 | 0.0312 | 0.678 | 3.24 | 0.247 | 0.657 | -0.633 | 0.941 | 2.01 | 1.29 | 0.529 | 0.787 | -0.0598 | -0.254 | 0.572 | -0.731 | 1.39 | 0.644 (inactive) |
| O=C1OCC=C[C@H]2OC34C=CCN(CCN5CCOCC5)C(=O)[C@H]3N(CCO)C(=O)[C@@H]4[C@@H]12 (stereo not given in full) | -0.263 | 0.198 (inactive) | -0.0221 | -0.208 | 0.764 | -0.214 | -0.194 | 0.457 | 0.0881 | 0.575 | 0.15 | -0.204 | -0.133 | 0.368 | 0.597 | -0.219 | 0.587 | 1.41 | 0.0315 | -0.602 (inactive) |
| CCCCCCc1nc(-c2ccc(-c3ccc(Cl)c(Cl)c3)o2)c(C)c2c1[Si](C(C)C)(C(C)C)OC2 | 0.13 | 0.0001 (inactive) | -0.1 | -0.166 | 0.0293 | 0.645 | -0.173 | 0.1 | -1.06 | 0.999 | -0.0923 | -0.634 | -0.0899 | -0.086 | -0.0705 | -0.773 | -0.838 | 0.268 | -0.328 | -2.67 (inactive) |
| O=C1NC(=O)C2C1C=CC(C(O)c1ccc(-c3ccccc3)s1)N2Nc1ccc(Cl)cc1Cl (stereo not given) | 0.924 | 1.1 (inactive) | 0.0979 | -0.0611 | 0.759 | 2.82 | 1.2 | 1.33 | -0.717 | 1.06 | 0.752 | 1.11 | 1.06 | 0.934 | 0.833 | -0.91 | -0.536 | 0.127 | 0.865 | -0.289 (inactive) |
| NCCCCCCNC(=O)[C@H]1C[C@H]2C(=O)N[C@@H](Cc3ccccc3)C(=O)N2[C@H]1c1cccc(OCCO)c1 | 0.845 | -0.336 (inactive) | 0.0657 | -0.0712 | 0.788 | 0.446 | 0.464 | 0.58 | -0.431 | 1.03 | 0.786 | 0.248 | 0.376 | 0.72 | 1.08 | -0.044 | 0.481 | 0.0358 | 0.961 | 0.0326 (inactive) |
| O=C1[C@H]2C=C(I)[C@H](C[C@@H]2OCCCCO)[C@@]12CO2 | -1.17 | 0.32 (inactive) | -0.0057 | -0.061 | 0.758 | 0.141 | 0.489 | 0.579 | -0.11 | -0.0969 | -0.276 | 0.0789 | 0.465 | -0.327 | 0.167 | -0.0868 | -0.106 | 0.115 | -0.428 | 0.291 (inactive) |
| COc1ccccc1CN1C(=O)c2ccccc2[C@@]2(Cc3ccccc3N(CCCN(C)C)C2=O)[C@@H]1c1ccc(CO)cc1 | -0.909 | 0.027 (inactive) | -0.0797 | 0.0687 | -0.271 | 0.5 | -0.0231 | -0.204 | 1.27 | 0.417 | 0.583 | -0.984 | -0.0228 | 0.253 | 1.2 | 0.459 | -0.202 | 0.647 | -0.331 | -0.278 (inactive) |
| CCOC(=O)C1=CC[C@@H](c2ccc(C(F)(F)F)cc2)N(S(=O)(=O)c2ccc(C)cc2)[C@H]1c1ccccc1 | 0.871 | 0.506 (inactive) | 0.158 | 0.21 | 0.603 | 2.27 | 0.782 | 1.31 | -0.863 | 1.13 | 2.1 | 1.21 | 0.81 | 0.955 | 0.377 | -0.149 | -1.9 | 0.0777 | 1.22 | 0.849 (inactive) |
| CN(C)CCCCCCNC(=O)[C@@H]1C[C@@H]2C(=O)N[C@@H](CCCC[N+](C)(C)C)C(=O)N2[C@@H]1c1ccc(O)cc1 | -0.793 | 1.56 (inactive) | 0.164 | -0.231 | 0.797 | 0.125 | 0.246 | 0.794 | 0.918 | 0.898 | 0.486 | -0.396 | 0.678 | -0.335 | 0.82 | 0.825 | -0.147 | 0.798 | 0.427 | -0.882 (inactive) |
| [N-]=[N+]=Nc1ccccc1C[C@]1(C(=O)N2CCCCC2)COC(c2ccc(OCCCO)cc2)=N1 | 0.715 | -0.218 (inactive) | 0.176 | -0.124 | 0.613 | 2.74 | 0.236 | 1.28 | -0.217 | 0.345 | 1.33 | 1.15 | 0.65 | 1.01 | 0.601 | -0.0446 | 0.124 | 0.308 | 0.523 | -6.97 (inactive) |
| CCCCN1CC=CC23O[C@@H]4C=CCCOC(=O)C4[C@H]2C(=O)N(CCCCCO)[C@@H]3C1=O (stereo not given in full) | 0.438 | 0.251 (inactive) | -0.297 | -0.132 | 0.861 | -0.0221 | -0.327 | -0.444 | -0.882 | -0.131 | 1.88 | -0.306 | 0.779 | -0.905 | -0.592 | -0.437 | 0.976 | -0.0266 | 0.0604 | -0.469 (inactive) |
